{
  "source": "paper PMC11062922",
  "about": "(Nature Chemical Biology, 2023)",
  "set-up_in_all_cases": "species or system human, MV4-11 + K-562 + COLO205 + SK-N-BE2 + OVCAR-8",
  "key": {"[1]": {"test_system": "MET", "conditions": "read-out: apparent Kd, n = 1"}, "[2]": {"test_system": "SIK3", "conditions": "read-out: apparent Kd, compound concentrations: 100 nM and 1000 nM (sheet 'Samples'), n = 1"}, "[3]": {"test_system": "EPHA7", "conditions": "read-out: apparent Kd, compound concentrations: 100 nM and 1000 nM (sheet 'Samples'), n = 1"}, "[4]": {"test_system": "CAMK2G", "conditions": "read-out: apparent Kd, compound concentrations: 100 nM and 1000 nM (sheet 'Samples'), n = 1"}, "[5]": {"test_system": "PDXK", "conditions": "read-out: apparent Kd; compound concentrations: 100 nM and 1000 nM (sheet 'Samples'), CATDS: 3.03985195702474E-2; n = 1"}, "[6]": {"test_system": "AGK", "conditions": "read-out: apparent Kd; compound concentrations: 100 nM and 1000 nM (sheet 'Samples'), CATDS: 3.9029734313372399E-3; n = 1"}, "[7]": {"test_system": "BMPR1B", "conditions": "read-out: apparent Kd, n = 1"}, "[8]": {"test_system": "CAMK2B", "conditions": "read-out: apparent Kd; compound concentrations: 100 nM and 1000 nM (sheet 'Samples'), CATDS: 6.4404686092337498E-3; n = 1"}, "[9]": {"test_system": "CDK12", "conditions": "read-out: apparent Kd; compound concentrations: 100 nM and 1000 nM (sheet 'Samples'), CATDS: 3.82162717704907E-3; n = 1"}, "[10]": {"test_system": "ERN2", "conditions": "read-out: apparent Kd, n = 1"}, "[11]": {"test_system": "MAP2K6", "conditions": "read-out: apparent Kd; compound concentrations: 100 nM and 1000 nM (sheet 'Samples'), CATDS: 4.6544489898713796E-3; n = 1"}, "[12]": {"test_system": "MST1R", "conditions": "read-out: apparent Kd; compound concentrations: 100 nM and 1000 nM (sheet 'Samples'), CATDS: 4.6001362310290703E-3; n = 1"}, "[13]": {"test_system": "RIPK3", "conditions": "read-out: apparent Kd, n = 1"}, "[14]": {"test_system": "TAOK3", "conditions": "read-out: apparent Kd; compound concentrations: 100 nM and 1000 nM (sheet 'Samples'), CATDS: 4.5729665408397397E-3; n = 1"}, "[15]": {"test_system": "GSK3A", "conditions": "compound concentrations:0.3nM, 1nM, 3nM, 10nM, 30nM, 100nM, 300nM, 1000nM,R2:0.98891896520214295,slope:0.86644868747919301,EC50 Standard Error, by the legend:Standard error of the EC50 estimation as provided by the drc package."}, "[16]": {"test_system": "GSK3B", "conditions": "compound concentrations:0.3nM, 1nM, 3nM, 10nM, 30nM, 100nM, 300nM, 1000nM,R2:0.97796062612419798,slope:0.95181625856524898,EC50 Standard Error, by the legend:Standard error of the EC50 estimation as provided by the drc package."}, "[17]": {"test_system": "LATS1", "conditions": "compound concentrations:0.3nM, 1nM, 3nM, 10nM, 30nM, 100nM, 300nM, 1000nM,R2:0.99282697672558795,slope:1.31312375653091,EC50 Standard Error, by the legend:Standard error of the EC50 estimation as provided by the drc package."}, "[18]": {"test_system": "PKN1", "conditions": "compound concentrations:0.3nM, 1nM, 3nM, 10nM, 30nM, 100nM, 300nM, 1000nM,R2:0.99748458534068796,slope:1.1297658372901001,EC50 Standard Error, by the legend:Standard error of the EC50 estimation as provided by the drc package."}, "[19]": {"test_system": "PRKX", "conditions": "compound concentrations:0.3nM, 1nM, 3nM, 10nM, 30nM, 100nM, 300nM, 1000nM,R2:0.99104054700331501,slope:1.8352310088782899,EC50 Standard Error, by the legend:Standard error of the EC50 estimation as provided by the drc package."}, "[20]": {"conditions": "compound concentrations:100 nM and 1000 nM (sheet 'Samples')"}},
  "note": "pEC50, pKd: −log10 of the molar value. Where two headings read alike, the source gives them in different places.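 Wherever EC50 is given: competition pulldown with Kinobeads ε in cell lysates, inhibitor preincubated 45 min at 4 °C, bound kinases quantified by LC–MS/MS against DMSO control.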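 Wherever Kd is given: competition pulldown with Kinobeads ε in cell lysates, inhibitor preincubated 45 min at 4 °C, bound kinases quantified by LC–MS/MS against DMSO control.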",
  "data": [
    {"compound": "COc1ccc(Nc2ncc(C#N)c(Nc3ccccc3C(N)=O)n2)cc1N1CCN(C)CC1.Cl", "note": "[GSK1558669A]", "values": [
      {"measurement": "potency estimated from few doses", "setting": "[1]; compound concentrations: 100 nM and 1000 nM (sheet 'Samples'), CATDS: 6.0762727664259702E-3", "result": 1.6, "unit": "µM"},
      {"measurement": "potency estimated from few doses", "setting": "[2]; CATDS: 6.59336570259887E-3", "result": 0.968, "unit": "µM"}
    ]},
    {"compound": "CCOC(=O)N1CCC(n2cnc(-c3ccc(F)cc3)c2-c2ccnc(N)n2)CC1", "note": "[SB-219952]", "values": [
      {"measurement": "potency estimated from few doses", "setting": "[3]; CATDS: 8.0080287869844797E-3", "result": 1.69, "unit": "µM"}
    ]},
    {"compound": "CN(c1ccc(NC(=O)N2CCN(CCCN3CCOCC3)CC2)cc1)c1ccnc(Nc2ccc(CS(C)(=O)=O)cc2)n1.Cl", "note": "[GW830899A]", "values": [
      {"measurement": "potency estimated from few doses", "setting": "[4]; CATDS: 3.6233110942478698E-2", "result": 0.457, "unit": "µM"},
      {"measurement": "potency estimated from few doses", "setting": "[5]", "result": 0.617, "unit": "µM"}
    ]},
    {"compound": "Cn1ncc2c(N)ncnc21", "note": "[SKF-18267]", "values": [
      {"measurement": "potency estimated from few doses", "setting": "[6]", "result": 1.42, "unit": "µM"},
      {"measurement": "potency estimated from few doses", "setting": "[7]; compound concentrations: 100 nM and 1000 nM (sheet 'Samples'), CATDS: 8.9058122855820206E-3", "result": 0.311, "unit": "µM"},
      {"measurement": "potency estimated from few doses", "setting": "[8]", "result": 0.514, "unit": "µM"},
      {"measurement": "potency estimated from few doses", "setting": "[4]; CATDS: 7.7542498365532697E-3", "result": 0.382, "unit": "µM"},
      {"measurement": "potency estimated from few doses", "setting": "[9]", "result": 1.51, "unit": "µM"},
      {"measurement": "potency estimated from few doses", "setting": "[3]; CATDS: 4.1620084388922602E-3", "result": 1.21, "unit": "µM"},
      {"measurement": "potency estimated from few doses", "setting": "[10]; compound concentrations: 100 nM and 1000 nM (sheet 'Samples'), CATDS: 4.8185865403999398E-3", "result": 0.877, "unit": "µM"},
      {"measurement": "potency estimated from few doses", "setting": "[11]", "result": 0.943, "unit": "µM"},
      {"measurement": "potency estimated from few doses", "setting": "[1]; compound concentrations: 100 nM and 1000 nM (sheet 'Samples'), CATDS: 4.2018834707484203E-3", "result": 1.19, "unit": "µM"},
      {"measurement": "potency estimated from few doses", "setting": "[12]", "result": 0.967, "unit": "µM"},
      {"measurement": "potency estimated from few doses", "setting": "[13]; compound concentrations: 100 nM and 1000 nM (sheet 'Samples'), CATDS: 3.42256468250394E-3", "result": 2.08, "unit": "µM"},
      {"measurement": "potency estimated from few doses", "setting": "[2]; CATDS: 3.59529212961178E-3", "result": 1.79, "unit": "µM"},
      {"measurement": "potency estimated from few doses", "setting": "[14]", "result": 0.979, "unit": "µM"}
    ]},
    {"compound": "Cc1cccc(Nc2nc(N[C@H]3CCCC[C@H]3N)ncc2C(N)=O)c1.Cl", "note": "[GSK986310C]", "values": [
      {"measurement": "potency estimated from few doses", "setting": "[10]; [20]", "result": 1.4, "unit": "µM"}
    ]},
    {"compound": "CNC(=O)c1ccccc1Nc1nc(Nc2ccc(N3CCOCC3)cc2)ncc1Cl.Cl", "note": "[GSK1576028A]", "values": [
      {"measurement": "potency estimated from few doses", "setting": "[7]; [20]", "result": 0.429, "unit": "µM"},
      {"measurement": "potency estimated from few doses", "setting": "[1]; [20]", "result": 0.0681, "unit": "µM"}
    ]},
    {"compound": "CCn1c(-c2nonc2N)nc2c(C#CC(C)(C)O)nc(OCCN)cc21.CCn1c(-c2nonc2N)nc2c(C#CC(C)(C)O)nc(OCCN)cc21.Cl.Cl", "note": "[GSK902056A]", "values": [
      {"measurement": "pEC50", "setting": "[15]", "result": 6.76},
      {"measurement": "pKd", "setting": "[15]; read-out: apparent Kd", "result": 6.78},
      {"measurement": "pEC50", "setting": "[16]", "result": 6.53},
      {"measurement": "pKd", "setting": "[16]; read-out: apparent Kd", "result": 6.54},
      {"measurement": "pEC50", "setting": "[17]", "result": 7.06},
      {"measurement": "pKd", "setting": "[17]; read-out: apparent Kd", "result": 7.06},
      {"measurement": "pEC50", "setting": "[18]", "result": 7.03},
      {"measurement": "pKd", "setting": "[18]; read-out: apparent Kd", "result": 7.03},
      {"measurement": "pEC50", "setting": "[19]", "result": 6.90},
      {"measurement": "pKd", "setting": "[19]; read-out: apparent Kd", "result": 6.90}
    ]},
    {"compound": "Cl.NCc1ccc(-c2nc(-c3ccc(Cl)c(O)c3)c(-c3ccncc3)[nH]2)cc1", "note": "[SB-476429-A]", "values": [
      {"measurement": "potency estimated from few doses", "setting": "[13]; [20]", "result": 1.2, "unit": "µM"}
    ]}
  ]
}
